Calpain2 inh – inhibitors of pig calpain II. purified calpain II, fluorogenic peptide substrate, 30 min. inhibition, % at 16 µM. 220,000 tested, 0.37% active;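 active = inhibition above about 50%, limit read from the data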
ROMK primary – modulators of human ROMK potassium channel; P48048; Tet-inducible ROMK, thallium flux fluorescence; actives lie on both sides; B-score at 10 µM; 130,000 tested, 2% active; AID 1918;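 active = signal ratio slope over the read window, or its plate-corrected B-score, at least 3 SD from the plate mean, either direction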;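 note: B-score of the F/F0 ratio slope over 7 to 12 s after thallium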
L major viab – Leishmania major promastigote growth inhibition. inhibition, % at 10 µM. 200,000 tested, 9% active. Leishmania major promastigotes, resazurin fluorescence viability; in the data active = inhibition above about 50%;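 note: promastigotes grown with compound for 44 hours at 28 °C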
KCC2 mod – modulators of human KCC2 chloride dependent transport | KCC2 cells, thallium flux FluoZin-2 fluorescence | B-score of Tl+ flux slope (higher = more flux/activation; lower = inhibition) at 10 µM | 190,000 tested, 2.2% active | AID 1456;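 active = thallium flux slope and its plate-corrected score both differing from the plate sample mean at a set confidence after two filtering rounds, in either direction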;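 note: slope of fluorescence scaled to starting intensity during 10 to 20 s after thallium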
WT yeast gro inh – growth inhibition of WT yeast, mitochondrial fusion screen; mitochondrial fusion phenotypic screen, WT strain; inhibition, % at 10 µM; 190,000 tested, 2.1% active; AID 1362; in the data active = inhibition above about 58%; tested in S. cerevisiae
KCC2 sec1 – confirmation of human KCC2 transport modulators; shares compounds with KCC2 mod; 3,700 tested, 15% active; normalised thallium flux (F/F0 slope) at 10 µM; AID 1713; HEK293-KCC2, thallium flux, FluoZin2 fluorescence; hits give high values;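 active = thallium flux slope above the same plate's solvent-only control mean plus 3 SD; inconclusive = the two replicate wells disagree; inactive = no significant difference from solvent-only control wells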
KCC2 bumet counter – thallium flux persisting under bumetanide in KCC2 cells, counter-screen secondary assay; normalized thallium flux at 10 µM; HEK293-KCC2 + bumetanide/ouabain, thallium flux FluoZin2; hits give high values; 3,700 tested, 49% active; shares compounds with KCC2 mod;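 active = thallium entry rate above the same plate's blocked-transporter control wells by more than 3 SD; inconclusive = the two repeat wells disagree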;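 note: raw slope of fluorescence over initial fluorescence between 10 and 20 s after thallium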
KCC2 secondary2 – confirmation of human KCC2 transport modulators; shares compounds with KCC2 mod; HEK293-KCC2, thallium flux FluoZin2 fluorescence; actives lie on both sides; F/F0 rise rate, 10–20 s post-thallium; normalized thallium flux at 10 µM; 3,700 tested, 23% active; AID 1715;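 active = thallium flux slope more than 3 SD above or below the plate's solvent-only control mean, mostly below; inconclusive = the two repeat wells disagreed; inactive = no significant shift from solvent-only controls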;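 note: raw slope with 0.1% DMSO as baseline and bumetanide as block control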
HEK293 Tl flux – acts in parental HEK cells, KCC2 counter-screen. AID 1716. shares compounds with KCC2 mod. 3,700 tested, 46% active. thallium flux rate (normalised fluorescence) at 10 µM. HEK293 parental cells, thallium flux FluoZin2, ouabain; baseline-ratio fluorescence slope, 10–20 s after thallium;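 active = thallium flux rate significantly above the same plate's solvent-only control wells, beyond their mean plus 3 SD; inconclusive = the two replicate wells gave conflicting results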
KCC2 ouabain – KCC2 (human) modulation, ouabain retest; raw Tl+ flux slope (below DMSO = inhibition, above = activation) at 10 µM; AID 1717; HEK293-KCC2, thallium flux FluoZin2 fluorescence; bidirectional: low = inhibitor, high = activator; 3,700 tested, 48% active; shares compounds with KCC2 mod;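 active = thallium flux slope beyond 3 SD from same-plate DMSO control mean in most replicates, usually higher, sometimes lower; inconclusive = repeat tests gave conflicting results; inactive = no significant difference from controls in most replicates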;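 note: slope of initial-normalized fluorescence between seconds 10 and 20 after thallium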
HEK counter2 – parental HEK flux effect, counter-screen 2 | shares compounds with KCC2 mod | thallium flux slope at 10 µM | 3,700 tested, 33% active | HEK293 parental, thallium flux FluoZin-2 fluorescence slope;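 active = thallium flux slope above the same plate's solvent-control mean plus 3 SD in both duplicate wells; inconclusive = duplicate wells that disagreed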;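 note: run without ouabain in cells lacking the KCC2 cotransporter; slope of fluorescence scaled to its starting value between 10 and 20 s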
Active calls of the source: *; ? = inconclusive; / = no result shown. Most compounds without a hit are left out; they make up all but 12% or so of the library.

SMILES | Calpain2 inh | ROMK primary | L major viab | KCC2 mod | WT yeast gro inh | KCC2 sec1 | KCC2 bumet counter | KCC2 secondary2 | HEK293 Tl flux | KCC2 ouabain | HEK counter2
COc1ccc(OCC(=O)NC(=S)Nc2ccccc2F)cc1 | -12.4 | / | 42.5 | 51.7* | 12.8 | 0.04* | 0.0878* | 0.049* | 0.0279* | 0.0508* | 0.0326*
CN=c1scc(-c2ccccc2F)n1/N=C(\C)c1cccnc1 | 45.0 | -0.142 | 14.7 | -3.91* | 71.1* | 0.00702 | 0.00482 | ? | 0.00773 | ? | 0.0109
Cc1sc2nc(CN3CCCCC3)nc(N3CCN(C(=O)c4ccco4)CC3)c2c1C | -4.6 | 1.6 | 9.5 | -2.47 | 0.1 | / | / | / | / | / | /
CCc1ccccc1Nc1nc(N)nc(COC(=O)c2cccn2C)n1 | 17.5 | 0.00791 | 13.2 | -5.57* | -6.0 | 0.00641 | 0.0035 | 0.0284 | 0.00715 | 0.0164 | 0.00963
COc1cc(NC(=O)c2cccc(Cl)c2)c(OC)cc1NC(=O)CN1CCCCC1 | -3.5 | -0.98 | 28.5 | 0.293 | 28.1 | / | / | / | / | / | /
CCc1nnc(N2C(=O)c3ccccc3C2(O)c2ccccc2)s1 (configuration not stated) | 4.8 | -0.0191 | / | -0.445 | / | / | / | / | / | / | /
CC(C)N(C(=O)CSc1nnnn1-c1ccc2c(c1)OCO2)C(C)C | 1.4 | 0.825 | 24.2 | 0.0224 | -4.2 | / | / | / | / | / | /
CCOC(=O)c1cnc(SC)nc1NCCOC | 9.6 | 1.21 | 1.4 | 0.924 | 5.0 | / | / | / | / | / | /
Cc1ccccc1C(=O)Nc1nnc(-c2ccc(F)cc2)o1 | 15.4 | / | 33.1 | 7.32* | 69.9* | 0.0129* | 0.024* | 0.0339 | 0.0156* | 0.0292 | ?
CCc1ccc(NC(=S)N(CCN(C)C)C(C)c2ccncc2)cc1 (configuration not stated) | 29.4 | / | 9.3 | 0.37 | 14.5 | / | / | / | / | / | /
CC(C(=O)N1CCN(c2ccc([N+](=O)[O-])cc2)CC1)N1C(=O)C2CC=CCC2C1=O (configuration not stated) | -26.7 | 0.673 | 2.7 | 0.338 | -0.8 | / | / | / | / | / | /
CC(C)Oc1cccc(C(=O)C2CCCN(C(=O)c3noc4c3CCCC4)C2)c1 (configuration not stated) | 2.8 | -1.2 | -0.5 | -2.28 | 17.6 | / | / | / | / | / | /
Cc1cc(C)n(-c2ccc(C(=O)NCCCN3CCOCC3)cc2)n1 | 24.5 | -0.0355 | -3.3 | 0.337 | -1.2 | / | / | / | / | / | /
COc1ccc(CNC(=O)Nc2cccc(C(F)(F)F)c2)cc1OC | -20.4 | 0.518 | 6.2 | -1.23 | -9.9 | / | / | / | / | / | /
Cc1cccc(N2CC(C(=O)O)CC2=O)c1C (configuration not stated) | 11.9 | 0.184 | / | 0.851 | / | / | / | / | / | / | /
COc1ccc(OCC(O)CNC(=O)Nc2ccc(C(C)(C)C)cc2)cc1 (configuration not stated) | 4.1 | / | / | 2.12 | / | / | / | / | / | / | /
Cc1ccc2[nH]c3c(c2c1)SC(C)(C)CC3=O | -154.0 | -0.367 | 17.2 | -0.000462 | -14.3 | / | / | / | / | / | /
O=C(c1ccc2c(=O)n(C3CCCC3)c(=S)[nH]c2c1)N1CCCCCC1 | 5.7 | -0.824 | 11.7 | 5.32* | 96.1* | 0.0187 | 0.0247* | 0.0298 | 0.0101* | 0.0188 | 0.0128*
COc1cc(NC(=S)Nc2ccc(Br)cc2Cl)c(OC)cc1Cl | 25.6 | / | 31.9 | 3.05 | 3.1 | / | / | / | / | / | /
O=C(O)CCn1c(-c2ccccc2)cc2ccccc21 | -90.0 | 0.686 | 1.2 | -6.43* | -20.4 | 0.0066 | 0.00705 | 0.0279 | 0.00698 | 0.0127* | 0.00965
COn1c(=S)[nH]c2ccccc2c1=O | 20.3 | 0.855 | -6.0 | / | -6.5 | / | / | / | / | / | /
O=C(Cn1cnc2ccccc2c1=O)NNC(=O)c1ccccc1 | -10.2 | 0.461 | / | 0.547 | / | / | / | / | / | / | /

Bioassay records deposited in PubChem by several laboratories.
